Assay results: PubChem BioAssay (NCI)
Compounds without any hit were thinned out: in the full panel of roughly 83,000, 20% have a hit.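 Cells were grown in 96-well plates and exposed to the test compound at a single concentration for 48 hours; results are reported as percent growth, with values below 10 considered active.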 Unmarked numbers belong to inactive results. Active and inactive are the calls of the source.

System: HL-60(TB) leukemia
Test: NCI-60 one-dose screen, 48 h (100 = growth as untreated, 0 = no growth, -100 = all killed)
Settings: 10 µM unless noted

SMILES | growth
COc1cc(-c2nc(NC(C)=O)sc2-c2ccnc(NCCNS(=O)(=O)c3ccccc3)n2)ccc1Cl | -22.3% (active)
Cc1nc(Nc2ccc(F)c(Cl)c2)sc1C(=O)O | 11.6%
COc1cc(C2CC(=O)Nc3n[nH]c(-c4ccccc4)c32)cc(OC)c1OC (stereo not given) | 39.1%
CCC1=C(c2ccc(OC)cc2)C(C)(C)Oc2cc(O)c(CN3CCCC3)cc21 | 85%
[2H]C([2H])([2H])Oc1c(F)cccc1/C=C/C(=O)/C=C(O)/C=C/c1cccc(F)c1OC([2H])([2H])[2H] | 88.5%
O=C(/C=C/c1sc(Cl)nc1Cl)c1ccccc1 | 42.2%
CC1Cc2cc(F)ccc2-n2cccc21 (stereo not given) | 111%
NC1=NC(c2cccc(Br)c2)c2sc3ccc(Cl)cc3c2N1 (stereo not given) | 102%
CC(=O)Nc1c(Br)cc2c(c1Br)Cc1cc(Br)ccc1-2 | 98.5%
CCC(C)C(N)C(=O)NC(CC(C)C)C(=O)N1CCCC1C(=O)NC(Cc1c[nH]c2ccccc12)C(=O)NC(CCCCN)C(=O)NC(Cc1c[nH]c2ccccc12)C(=O)N1CCCC1C(=O)NC(Cc1c[nH]c2ccccc12)C(=O)NC(Cc1c[nH]c2ccccc12)C(=O)N1CCCC1C(=O)NC(Cc1c[nH]c2ccccc12)C(=O)NC(CCCNC(=N)N)C(=O)NC(CCCNC(=N)N)C(N)=O (stereo not given) | -2.6% (active)
CC/C(=C(/c1ccc(Cl)cc1)c1ccc(OCCN(C)C)cc1)c1ccc(Cl)cc1 | 64.9%
CN1CCN(Cc2ccc(NC(=O)c3cncc(C#Cc4cncc5[nH]ncc45)c3)cc2C(F)(F)F)CC1 | -28.9% (active)
Cc1nn(-c2ccccc2)c2nc3nc4c(c(N)c3c(-c3ccc(Cl)cc3)c12)CCC4 | 102%
Cc1cc(NCc2cc(Nc3ccnc4cc(Cl)ccc34)ccc2F)nc(N2CCOCC2)n1 | -52.7% (active)
O=C(Nc1ccccc1)c1cc2ccccc2s1 | 61.6%
COc1ccc(CN2C(=O)C(Cl)=C(Nc3cccc(C(F)(F)F)c3)C2=O)cc1 | 29%
CCOC(=O)C(=CCC(C)C)C(=O)OCC | 40.5%
Nc1nc2cc(O)ccc2n2cc3c(F)cccc3c12 | 21.7%
COc1cc2c(Nc3ccc(-c4ccc(N)cc4)cc3)ncnc2c(OC)c1OC | 11.7%
CC(Br)C(Br)c1cc2c(cc1Br)OCO2 (stereo not given) | 97%

SMILES | growth
O=C(c1ccccc1)C1(Br)CCCCC1 | 106%
N#Cc1c(Nc2ccc(F)cc2)n[nH]c1-c1cccs1 | 95.3%
COc1cc(OCc2cccc(-c3ccc(C(O)c4nccs4)cc3)c2C)cc(OC)c1C=O (stereo not given) | 43.5%
COc1ccc2c(c1)CCc1c-2n[nH]c1-c1[nH]nc2c1CCc1cc(OC)ccc1-2 | 23.4%
COc1ccc(-c2ccc(=O)oc2C#Cc2cc(OC)c(OC)c(OC)c2)cc1O | -45.7% (active)
N#Cc1c2c(nc3n[nH]c(N)c13)CCCC2 | 87.3%
C=C1CC[C@@H](C(=O)OC)Cc2nc(C)ccc21 | 100%
CCN(CC)CCCNc1cc(OC)c(OC)c2cccnc12 | 29.2%
CCN(CC)CCCCNc1c2ccccc2[n+](C)c2c1[nH]c1ccccc12 | 22.7%
CCN(CC)CCCC(C)Nc1ccc2cc(OC)ccc2n1 (stereo not given) | 126%
CCCC/C=C/[C@@H]1C[C@H]1CCO | 111%
COc1ncc(-c2ccc3ncnc(Nc4cccc(Cl)c4)c3c2)cc1N(S(C)(=O)=O)S(C)(=O)=O | 49.7%
CCCC(=O)OCC1OC(n2cnc3c(=S)nc(N)[nH]c32)C(OC(=O)CCC)C1OC(=O)CCC (stereo not given) | 13.2%
CCN(CC)CCC(CNc1c(C)cnc2cc(Cl)ccc12)c1ccc(Cl)c(Cl)c1 (stereo not given) | 51.5%
COc1cccc(C(=O)O)c1OC | 106%
CCCCCCCCCCCCCCCCCC1=NC(C)(CO)CO1 (stereo not given) | 87.2%
CC([C@H]1CCC2C3CCC4C[C@@H](NC=O)CC[C@]4(C)C3CC[C@@]21C)N(C)C (stereo not given in full) | -61.1% (active)
COCCn1cc(-c2csc(-c3c[nH]c4ccc(Br)cc34)n2)c2cccnc21 | 20.5%
O=C(Nc1nc(-c2ccccc2)cs1)c1cc(-c2ccc(Br)cc2)nc2ccccc12 | 31.5%
Cc1[nH]c(C2CC(c3ccc(C(F)(F)F)c(F)c3)=NN2c2ccccc2)c(C)c1C(=O)NCC(F)(F)F (stereo not given) | 87.6%
